Data reported in the supplement of paper PMC11732987, “Enantioselective OTUD7B fragment discovery through chemoproteomics screening and high-throughput optimisation” (Communications Chemistry, 2025).

Key:
Assay in all cases: log2 ratio of Biotin-Ahx-Ub-VS probe labelling (fragment/DMSO); higher = less target engagement (more negative = stronger competition), active = hit call of the paper (q ≤ 0.05, log2 ratio ≤ -1)
Details in all cases: compound concentration: 200 uM; treatment time: 3 h
OTUD6B = target: T1, OTUD6B (UniProt Q8N6M0)
T1 sequence (whole entry): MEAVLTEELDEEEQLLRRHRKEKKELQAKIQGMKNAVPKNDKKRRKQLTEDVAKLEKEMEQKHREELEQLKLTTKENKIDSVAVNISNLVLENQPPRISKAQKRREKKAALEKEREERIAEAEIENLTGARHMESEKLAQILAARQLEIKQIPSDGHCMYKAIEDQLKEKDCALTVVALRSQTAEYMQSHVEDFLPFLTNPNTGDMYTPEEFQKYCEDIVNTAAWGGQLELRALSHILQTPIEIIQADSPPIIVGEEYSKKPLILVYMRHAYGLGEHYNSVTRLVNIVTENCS
Outline: (§1)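 Labelling with Biotin-Ahx-Ub-VS (0.5 µM final, 1 h) followed a 3 h triplicate treatment of HEK293T lysate (495 µg per sample, Tris/CHAPS/IGEPAL buffer with protease inhibitors) with fragment at 200 µM or vehicle. Labelled DUBs were NeutrAvidin-enriched, digested with LysC and trypsin, and run by diaPASEF LC-MS/MS. The values, average log2 fragment/vehicle ratios by unpaired t-test, come from global-median-normalised Spectronaut label-free quantities. Proteins with ≥2 unique peptides were used.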

OTUD7B = target: T2, OTUD7B (UniProt Q6GQQ9)
T2 sequence (whole entry): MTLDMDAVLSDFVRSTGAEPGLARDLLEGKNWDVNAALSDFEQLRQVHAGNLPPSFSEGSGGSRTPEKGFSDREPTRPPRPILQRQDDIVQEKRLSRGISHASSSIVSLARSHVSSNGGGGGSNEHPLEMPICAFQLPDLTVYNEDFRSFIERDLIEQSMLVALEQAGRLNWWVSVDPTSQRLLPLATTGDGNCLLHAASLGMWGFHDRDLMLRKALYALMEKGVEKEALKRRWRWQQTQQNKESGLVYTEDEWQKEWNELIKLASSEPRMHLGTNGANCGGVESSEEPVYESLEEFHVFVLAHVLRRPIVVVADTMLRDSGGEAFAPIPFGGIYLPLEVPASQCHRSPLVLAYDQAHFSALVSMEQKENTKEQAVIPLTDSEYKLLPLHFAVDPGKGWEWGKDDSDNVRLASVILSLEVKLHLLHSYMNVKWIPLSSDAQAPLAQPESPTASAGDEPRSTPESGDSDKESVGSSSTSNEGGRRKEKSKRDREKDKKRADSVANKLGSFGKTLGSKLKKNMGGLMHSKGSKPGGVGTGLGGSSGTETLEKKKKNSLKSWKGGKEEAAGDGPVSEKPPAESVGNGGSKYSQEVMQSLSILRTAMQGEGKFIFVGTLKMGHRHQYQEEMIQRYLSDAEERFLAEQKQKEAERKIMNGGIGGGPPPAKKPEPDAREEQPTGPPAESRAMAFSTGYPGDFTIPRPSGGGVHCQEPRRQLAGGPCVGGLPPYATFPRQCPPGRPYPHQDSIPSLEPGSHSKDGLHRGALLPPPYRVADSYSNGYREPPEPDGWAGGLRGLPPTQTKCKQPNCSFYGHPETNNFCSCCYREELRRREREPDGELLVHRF
Outline: as §1

PRPF8 = PRPF8 (UniProt Q6P2Q9)
Outline: as §1

PSMD7 = target: T3, PSMD7 (UniProt P51665)
T3 sequence (whole entry): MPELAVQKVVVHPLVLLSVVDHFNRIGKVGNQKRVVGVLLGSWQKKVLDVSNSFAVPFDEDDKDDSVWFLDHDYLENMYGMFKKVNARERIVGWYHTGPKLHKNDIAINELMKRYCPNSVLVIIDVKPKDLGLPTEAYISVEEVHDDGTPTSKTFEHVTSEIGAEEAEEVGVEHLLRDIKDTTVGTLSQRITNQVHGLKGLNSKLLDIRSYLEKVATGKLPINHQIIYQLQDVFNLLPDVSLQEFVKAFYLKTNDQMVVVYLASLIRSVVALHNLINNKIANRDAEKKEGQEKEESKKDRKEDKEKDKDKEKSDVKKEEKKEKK
Outline: as §1

UCHL1 = UCHL1 (UniProt P09936)
Outline: as §1

UCHL3 = target: T4, UCHL3 (UniProt P15374)
T4 sequence (whole entry): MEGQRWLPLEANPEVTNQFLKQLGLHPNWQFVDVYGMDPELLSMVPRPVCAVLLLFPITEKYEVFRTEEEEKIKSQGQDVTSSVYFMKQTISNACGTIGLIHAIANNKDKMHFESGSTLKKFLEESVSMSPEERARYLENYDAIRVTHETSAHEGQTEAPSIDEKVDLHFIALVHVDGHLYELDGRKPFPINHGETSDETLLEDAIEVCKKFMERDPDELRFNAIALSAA
Outline: as §1

UCHL5 = target: T5, UCHL5 (UniProt Q9Y5K5)
T5 sequence (whole entry): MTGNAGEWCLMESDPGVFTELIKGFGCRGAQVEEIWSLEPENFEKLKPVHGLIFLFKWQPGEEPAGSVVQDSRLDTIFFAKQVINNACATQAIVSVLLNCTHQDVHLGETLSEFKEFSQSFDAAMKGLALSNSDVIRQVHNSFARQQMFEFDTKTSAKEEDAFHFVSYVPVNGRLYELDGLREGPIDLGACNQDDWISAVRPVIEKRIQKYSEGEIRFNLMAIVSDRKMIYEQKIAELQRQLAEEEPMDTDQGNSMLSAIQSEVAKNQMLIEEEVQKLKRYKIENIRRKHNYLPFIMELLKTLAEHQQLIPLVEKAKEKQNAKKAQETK
Outline: as §1

USP10 = USP10 (UniProt Q14694)
Outline: as §1

USP15 = target: T6, USP15 (UniProt Q9Y4E8)
T6 sequence (whole entry): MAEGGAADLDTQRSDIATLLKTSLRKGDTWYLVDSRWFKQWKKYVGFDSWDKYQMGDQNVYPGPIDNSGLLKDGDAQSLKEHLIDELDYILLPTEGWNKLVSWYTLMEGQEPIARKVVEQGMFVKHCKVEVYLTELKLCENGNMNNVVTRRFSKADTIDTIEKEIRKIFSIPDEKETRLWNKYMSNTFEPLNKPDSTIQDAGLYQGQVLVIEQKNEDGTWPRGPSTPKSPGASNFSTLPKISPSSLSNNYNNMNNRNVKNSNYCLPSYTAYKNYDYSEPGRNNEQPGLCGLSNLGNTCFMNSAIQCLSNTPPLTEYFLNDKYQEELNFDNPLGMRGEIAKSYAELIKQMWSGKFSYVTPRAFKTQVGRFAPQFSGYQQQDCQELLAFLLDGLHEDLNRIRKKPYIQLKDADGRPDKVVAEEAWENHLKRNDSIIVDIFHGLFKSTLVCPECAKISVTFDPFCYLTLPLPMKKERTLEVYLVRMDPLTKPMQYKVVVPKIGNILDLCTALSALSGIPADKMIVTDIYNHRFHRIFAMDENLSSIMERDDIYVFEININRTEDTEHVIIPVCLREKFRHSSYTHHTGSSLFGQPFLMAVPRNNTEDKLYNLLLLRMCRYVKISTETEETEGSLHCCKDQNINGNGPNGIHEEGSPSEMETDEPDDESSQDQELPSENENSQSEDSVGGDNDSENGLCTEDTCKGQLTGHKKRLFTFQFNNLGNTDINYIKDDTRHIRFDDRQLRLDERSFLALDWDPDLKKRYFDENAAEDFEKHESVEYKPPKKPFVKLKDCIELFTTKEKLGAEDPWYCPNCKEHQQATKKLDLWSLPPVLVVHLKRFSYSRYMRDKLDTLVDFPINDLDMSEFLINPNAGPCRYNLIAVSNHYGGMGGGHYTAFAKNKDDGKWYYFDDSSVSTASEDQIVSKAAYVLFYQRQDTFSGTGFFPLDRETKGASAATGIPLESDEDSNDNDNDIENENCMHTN
Outline: as §1

USP16 = USP16 (UniProt Q9Y5T5)
Outline: as §1

Measured: log2 ratio of Biotin-Ahx-Ub-VS probe labelling

UCHL1, sequence (P09936 whole entry, looked up): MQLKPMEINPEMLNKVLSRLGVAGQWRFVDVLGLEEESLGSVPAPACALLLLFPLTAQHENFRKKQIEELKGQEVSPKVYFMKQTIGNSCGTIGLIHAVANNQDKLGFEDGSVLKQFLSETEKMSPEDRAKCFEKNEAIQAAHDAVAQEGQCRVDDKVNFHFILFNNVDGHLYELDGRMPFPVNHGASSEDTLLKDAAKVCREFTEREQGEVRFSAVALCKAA
USP16, sequence (Q9Y5T5 whole entry, looked up): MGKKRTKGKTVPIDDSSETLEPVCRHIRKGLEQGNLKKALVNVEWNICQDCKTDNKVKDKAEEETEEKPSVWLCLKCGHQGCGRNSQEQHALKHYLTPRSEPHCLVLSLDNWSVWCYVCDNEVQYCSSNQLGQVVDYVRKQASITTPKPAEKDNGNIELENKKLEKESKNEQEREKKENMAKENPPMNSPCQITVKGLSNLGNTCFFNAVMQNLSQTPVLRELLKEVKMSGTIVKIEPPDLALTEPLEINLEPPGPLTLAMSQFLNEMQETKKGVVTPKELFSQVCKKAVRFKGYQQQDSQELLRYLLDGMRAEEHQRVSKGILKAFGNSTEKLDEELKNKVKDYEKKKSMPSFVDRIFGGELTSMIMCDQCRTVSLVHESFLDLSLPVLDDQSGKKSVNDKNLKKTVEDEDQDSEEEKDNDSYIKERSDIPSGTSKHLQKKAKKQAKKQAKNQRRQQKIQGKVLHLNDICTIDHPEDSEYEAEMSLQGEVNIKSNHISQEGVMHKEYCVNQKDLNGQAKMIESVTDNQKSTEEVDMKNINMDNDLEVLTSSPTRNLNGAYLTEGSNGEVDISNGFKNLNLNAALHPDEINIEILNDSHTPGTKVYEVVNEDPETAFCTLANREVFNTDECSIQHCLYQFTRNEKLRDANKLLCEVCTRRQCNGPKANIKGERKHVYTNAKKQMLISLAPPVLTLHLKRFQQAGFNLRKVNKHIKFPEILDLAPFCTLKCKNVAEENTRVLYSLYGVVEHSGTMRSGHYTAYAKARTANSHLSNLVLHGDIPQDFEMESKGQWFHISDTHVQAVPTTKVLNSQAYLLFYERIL
USP10, sequence (Q14694 whole entry): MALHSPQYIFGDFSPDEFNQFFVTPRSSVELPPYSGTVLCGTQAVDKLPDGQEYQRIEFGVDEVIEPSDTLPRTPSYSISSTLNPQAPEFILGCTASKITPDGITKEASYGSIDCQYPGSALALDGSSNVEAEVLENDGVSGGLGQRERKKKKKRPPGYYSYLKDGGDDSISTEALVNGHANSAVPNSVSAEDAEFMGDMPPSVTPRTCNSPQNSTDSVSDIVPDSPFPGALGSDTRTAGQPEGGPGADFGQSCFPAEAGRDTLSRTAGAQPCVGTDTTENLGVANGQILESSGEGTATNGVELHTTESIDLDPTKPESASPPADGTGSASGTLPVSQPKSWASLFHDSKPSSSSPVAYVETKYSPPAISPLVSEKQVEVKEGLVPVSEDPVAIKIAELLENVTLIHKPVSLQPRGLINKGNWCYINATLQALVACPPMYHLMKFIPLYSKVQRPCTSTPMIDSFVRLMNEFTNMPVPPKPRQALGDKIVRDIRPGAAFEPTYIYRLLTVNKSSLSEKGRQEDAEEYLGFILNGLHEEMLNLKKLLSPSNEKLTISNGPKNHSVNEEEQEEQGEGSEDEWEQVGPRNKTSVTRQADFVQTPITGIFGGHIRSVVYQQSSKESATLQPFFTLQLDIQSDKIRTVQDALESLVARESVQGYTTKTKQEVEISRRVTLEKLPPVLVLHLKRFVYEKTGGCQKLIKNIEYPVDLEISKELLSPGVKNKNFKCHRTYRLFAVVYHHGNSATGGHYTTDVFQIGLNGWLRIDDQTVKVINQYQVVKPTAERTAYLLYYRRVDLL

O=C(CCl)Nc1cc(Cl)ccc1C(=O)O
active: UCHL1 -1.38
inactive: OTUD6B 0.133 | OTUD7B -0.0733 | PRPF8 -0.2 | PSMD7 -0.0699 | UCHL3 0.231 | UCHL5 -0.0926 | USP10 -0.101 | USP15 -0.15 | USP16 -0.669
